{"source": "PubChem BioAssay (Tox21)", "note": "Results filed as inconclusive are left out. Entries that show only a call come without a potency. Calls of active or inactive are those of the source. The call rests on the fitted dose curve.", "data": [{"experiment": "cAMP Responsive Elements (CRE) small molecule agonists, cell-based qHTS assay (AID 1963590)", "settings": "CRE-bla HEK293T, beta-lactamase FRET ratio, 3 h; series mostly up to 92.4 µM", "from_the_text": "U.S. Tox21 Program National Center for Advancing Translational Sciences [NCATS] Division of Preclinical Innovation [DPI] U.S. Environmental Protection Agency [EPA] National Institutes of Environmental Health Sciences [NIEHS] National Toxicology Program [NTP] U.S. Food and Drug Administration [FDA] Tox21 Assay Overview: CREB (cyclic-AMP Responsive Element Binding Protein) is a cellular transcription factor. It binds to certain DNA sequences called cAMP Responsive Elements (CRE) and regulates the transcription of the genes. […] This cell line can be used to find agonists/antagonists of the cyclic AMP signaling pathway. The activation of the report gene under culture conditions can be detected by fluorescence intensity. This cell line has been used to screen the Tox21 10K compound library to identify agonists that induce oxidative stress.\nTox21 Assay Protocol Summary: CRE-bla Hek 293T cells were suspended in assay medium (DMEM containing 10% dialyzed FBS, 0.1 mM NEAA, 1 mM sodium pyruvate and 25 mM HEPES) and dispensed at 2,000 cells/5 uL /well into 1536-well black wall/clear bottom plates using a Multidrop Combi (ThermoFisher Scientific, Waltham, MA) dispenser. After the assay plates were incubated at 37 C/5% CO2 for 18 hrs, 23 nL of compounds dissolved in DMSO, positive controls or DMSO only was transferred to the assay plate by a pintool workstation (Kalypsys, San Diego, CA). After the plates were incubated at 37 C/5% CO2 for 3 hrs, 1 uL of LiveBLAzer B/G FRET substrate (Invitrogen, Carlsbad, CA) was added to each well using Bioraptr Flying Reagent Dispenser (FRD, Aurora Discovery, San Diego, CA). The plates were incubated at room temperature for 2 h.", "values": [{"molecule": "NCCOS(=O)(=O)O", "Potency": "inactive"}, {"molecule": "CCOC(=O)c1ccccc1C(=O)OCC", "Potency": "inactive"}, {"molecule": "N#CCCCl", "Potency": "inactive"}, {"molecule": "COP(=S)(OC)SCN1C(=O)c2ccccc2C1=O", "Potency": "inactive"}, {"molecule": "ClC1=C(Cl)C2(Cl)C3C(Cl)C=CC3C1(Cl)C2(Cl)Cl", "note": "(stereo not given)", "Potency": "inactive"}, {"molecule": "Brc1ccc(Oc2ccccc2)cc1", "Potency": "inactive"}, {"molecule": "CCCCN(CC)C(=O)SCCC", "Potency": "inactive"}, {"molecule": "Oc1cc(Cl)ccc1Cl", "Potency": "inactive"}, {"molecule": "O=C(O)CCl", "Potency": "inactive"}, {"molecule": "O=NN(c1ccccc1)c1ccccc1", "Potency": "inactive"}, {"molecule": "ClC(Cl)(Cl)c1ccccc1", "Potency": "inactive"}, {"molecule": "CCC(C)n1c(=O)[nH]c(C)c(Br)c1=O", "note": "(stereo not given)", "Potency": "inactive"}, {"molecule": "O=C1C=CC(=O)C=C1", "Potency": "inactive"}, {"molecule": "S=c1[nH]c2ccccc2[nH]1", "Potency": "inactive"}, {"molecule": "CN1C(=O)NC(=O)C(C)(C2=CCCCC2)C1=O", "note": "(stereo not given)", "Potency": "inactive"}, {"molecule": "Cc1cc(Cl)ccc1N=CN(C)C", "Potency": "inactive"}, {"molecule": "C[N+]1(C)CCCCC1", "Potency": "inactive"}, {"molecule": "O=P(Cl)(Cl)Cl", "Potency": "inactive"}, {"molecule": "N#CCNCC#N", "Potency": "inactive"}, {"molecule": "CCCCOC(=O)COC(=O)c1ccccc1C(=O)OCCCC", "Potency": "inactive"}, {"molecule": "Cl/C=C/Cl", "Potency": "inactive"}, {"molecule": "CCOP(=O)(OCC)OCC", "Potency": "inactive"}, {"molecule": "CNCC(O)c1ccc(O)cc1", "note": "(stereo not given)", "Potency": "inactive"}, {"molecule": "BrCCBr", "Potency": "inactive"}, {"molecule": "Nc1c(Br)cc([N+](=O)[O-])cc1[N+](=O)[O-]", "Potency": "inactive"}, {"molecule": "Nc1c(Oc2ccccc2)cc(O)c2c1C(=O)c1ccccc1C2=O", "Potency": "inactive"}, {"molecule": "Cc1ccc2ccccc2c1", "Potency": "inactive"}, {"molecule": "CCCN(CCC)N=O", "Potency": "inactive"}, {"molecule": "O=C(Cl)c1ccccc1", "Potency": "inactive"}, {"molecule": "CC(C)(N)Cc1ccccc1Cl", "Potency": "inactive"}, {"molecule": "OCC1CO1", "note": "(stereo not given)", "Potency": "inactive"}, {"molecule": "CCCCC(CC)CO[N+](=O)[O-]", "note": "(stereo not given)", "Potency": "inactive"}, {"molecule": "COP(=O)(OC)OC", "Potency": "inactive"}, {"molecule": "CCOC(=O)C1OC1(C)c1ccccc1", "note": "(stereo not given)", "Potency": "inactive"}, {"molecule": "CC12CC1(C)C(=O)N(c1cc(Cl)cc(Cl)c1)C2=O", "note": "(stereo not given)", "Potency": "inactive"}, {"molecule": "C=C(C)C(=O)OCC1CO1", "note": "(stereo not given)", "Potency": "inactive"}, {"molecule": "CCCCSP(=O)(SCCCC)SCCCC", "Potency": "inactive"}, {"molecule": "OC[C@@H](O)[C@H]1O[C@@H]2O[C@H](C(Cl)(Cl)Cl)O[C@@H]2[C@H]1O", "Potency": "inactive"}, {"molecule": "Oc1ccccc1Cl", "Potency": "inactive"}, {"molecule": "[N-]=[N+]=[N-]", "Potency": "inactive"}]}]}
